Results taken from the supplement of paper PMC8728848.
The full list was thinned out, with the strongest signals kept by preference.

How the values were obtained:
Test in all cases: glycan array binding signal (z-score within array); higher = stronger binding
Details in all cases: glycan notation: IUPAC condensed, linker removed
[1] = target: Fuc(a1-2)Gal(b1-3)GalNAc(b1-3)Gal
Summary of the method: (§1)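 The binding signal is a Z-score computed within each array. Data were drawn from 3228 arrays in the Consortium for Functional Glycomics database, restricted to those with a known protein sequence. Scores were averaged over arrays of the same protein sequence at different concentrations or buffers, and over linkers, and negative values can be taken as non-binding.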

[2] = target: Fuc(a1-2)Gal(b1-4)Fuc(a1-3)]GlcNAc(b1-2)Man(a1-3)[Fuc(a1-2)Gal(b1-4)[Fuc(a1-3)]GlcNAc(b1-2)Man(a1-6)]Man(b1-4)GlcNAc(b1-4)GlcNAc
Summary of the method: as §1

[3] = target: Fuc(a1-2)[Gal(a1-3)]Gal(b1-4)GlcNAc(b1-3)GalNAc
Summary of the method: as §1

[4] = target: Fuc(a1-2)[GalNAc(a1-3)]Gal(b1-3)GalNAc(a1-3)[Fuc(a1-2)]Gal(b1-4)GlcNAc
Summary of the method: as §1

[5] = target: Fuc(a1-2)[GalNAc(a1-3)]Gal(b1-4)GlcNAc(b1-3)Gal(b1-4)GlcNAc(b1-3)Gal(b1-4)GlcNAc
Summary of the method: as §1

[6] = target: Fuc(a1-3)[Gal(b1-4)]GlcNAc(b1-2)Man
Summary of the method: as §1

[7] = target: Gal(a1-3)Gal(b1-3)GlcNAc
Summary of the method: as §1

[8] = target: Gal(a1-3)Gal(b1-4)[Fuc(a1-3)]GlcNAc(b1-2)Man(a1-3)[Gal(a1-3)Gal(b1-4)[Fuc(a1-3)]GlcNAc(b1-2)Man(a1-6)]Man(b1-4)GlcNAc(b1-4)GlcNAc
Summary of the method: as §1

[9] = target: Gal(b1-3)GalNAc(a1-3)[Fuc(a1-2)]Gal(b1-4)GlcNAc
Summary of the method: as §1

[10] = target: Gal(b1-3)GlcNAc(b1-2)Man(a1-3)[Gal(b1-3)GlcNAc(b1-2)Man(a1-6)]Man(b1-4)GlcNAc(b1-4)[Fuc(a1-6)]GlcNAc
Summary of the method: as §1

[11] = target: Gal(b1-3)GlcNAc(b1-3)Gal(b1-4)Glc
Summary of the method: as §1

[12] = target: Gal(b1-3)GlcNAc(b1-3)Gal(b1-4)GlcNAc(b1-6)[Gal(b1-3)GlcNAc(b1-3)]Gal(b1-4)Glc
Summary of the method: as §1

[13] = target: Gal(b1-3)GlcNAc(b1-3)Gal(b1-4)[Fuc(a1-3)]GlcNAc(b1-6)[Gal(b1-3)GlcNAc(b1-3)]Gal(b1-4)Glc
Summary of the method: as §1

[14] = target: Gal(b1-3)[Fuc(a1-4)]GlcNAc(b1-2)Man
Summary of the method: as §1

[15] = target: Gal(b1-4)GlcNAc(b1-2)Man(a1-3)Man(b1-4)GlcNAc(b1-4)GlcNAc
Summary of the method: as §1

[16] = target: Gal(b1-4)GlcNAc(b1-2)Man(a1-3)[GlcNAc(b1-4)][Gal(b1-4)GlcNAc(b1-2)Man(a1-6)]Man(b1-4)GlcNAc(b1-4)GlcNAc
Summary of the method: as §1

[17] = target: Gal(b1-4)GlcNAc(b1-3)Gal(b1-4)GlcNAc(b1-3)Gal(b1-4)GlcNAc(b1-3)Gal(b1-4)GlcNAc(b1-2)Man(a1-3)[Gal(b1-4)GlcNAc(b1-3)Gal(b1-4)GlcNAc(b1-3)Gal(b1-4)GlcNAc(b1-3)Gal(b1-4)GlcNAc(b1-2)Man(a1-6)]Man(b1-4)GlcNAc(b1-4)GlcNAc
Summary of the method: as §1

[18] = target: Gal3S(b1-4)Glc6S
Summary of the method: as §1

[19] = target: Gal3S(b1-4)[Fuc(a1-3)]Glc6S
Summary of the method: as §1

[20] = target: Gal3S6S(b1-4)GlcNAc6S
Summary of the method: as §1

[21] = target: Gal6P(b1-4)GlcNAc
Summary of the method: as §1

[22] = target: Gal6S(b1-3)GlcNAc6S
Summary of the method: as §1

[23] = target: GalNAc(b1-3)Gal(a1-4)Gal(b1-4)GlcNAc
Summary of the method: as §1

[24] = target: GalNAc(b1-4)Gal(b1-4)Glc
Summary of the method: as §1

[25] = target: GlcNAc(a1-4)Gal(b1-4)GalNAc
Summary of the method: as §1

[26] = target: GlcNAc(a1-4)Gal(b1-4)GlcNAc(b1-3)Gal(b1-4)GlcNAc
Summary of the method: as §1

[27] = target: Man(a1-2)Man(a1-2)Man(a1-6)[Man(a1-3)]Man
Summary of the method: as §1

[28] = target: Neu5Ac(a2-3)Gal
Summary of the method: as §1

[29] = target: Neu5Ac(a2-3)Gal(b1-3)GlcNAc(b1-2)Man(a1-3)[Neu5Ac(a2-3)Gal(b1-3)GlcNAc(b1-2)Man(a1-6)]Man(b1-4)GlcNAc(b1-4)GlcNAc
Summary of the method: as §1

[30] = target: Neu5Ac(a2-3)Gal(b1-4)GlcNAc(b1-2)[Neu5Ac(a2-3)Gal(b1-4)GlcNAc(b1-4)]Man(a1-3)[GlcNAc(b1-4)][Neu5Ac(a2-3)Gal(b1-4)GlcNAc(b1-2)[Neu5Ac(a2-3)Gal(b1-4)GlcNAc(b1-6)]Man(a1-6)]Man(b1-4)GlcNAc(b1-4)GlcNAc
Summary of the method: as §1

[31] = target: Neu5Ac(a2-3)Gal(b1-4)[Fuc(a1-3)]GlcNAc(b1-3)GalNAc
Summary of the method: as §1

[32] = target: Neu5Ac(a2-3)Gal6S(b1-4)GlcNAc
Summary of the method: as §1

[33] = target: Neu5Ac(a2-3)[GalNAc(b1-4)]Gal(b1-4)Glc
Summary of the method: as §1

[34] = target: Neu5Ac(a2-6)Gal(b1-4)GlcNAc(b1-2)Man(a1-3)[GlcNAc(b1-2)Man(a1-6)]Man(b1-4)GlcNAc(b1-4)GlcNAc
Summary of the method: as §1

[35] = target: Neu5Ac(a2-6)Gal(b1-4)GlcNAc(b1-2)Man(a1-6)[Gal(b1-4)GlcNAc(b1-2)Man(a1-3)]Man(b1-4)GlcNAc(b1-4)GlcNAc
Summary of the method: as §1

[36] = target: Neu5Ac(a2-6)Gal(b1-4)GlcNAc(b1-3)Gal(b1-4)GlcNAc(b1-3)Gal(b1-4)GlcNAc(b1-2)Man(a1-3)[Neu5Ac(a2-6)Gal(b1-4)GlcNAc(b1-3)Gal(b1-4)GlcNAc(b1-3)Gal(b1-4)GlcNAc(b1-2)Man(a1-6)]GalNAc
Summary of the method: as §1

[37] = target: Neu5Ac(a2-6)Gal(b1-4)GlcNAc(b1-6)[Gal(b1-3)GlcNAc(b1-3)]Gal(b1-4)Glc
Summary of the method: as §1

[38] = target: Neu5Ac(b2-6)Gal(b1-4)GlcNAc
Summary of the method: as §1

[39] = target: Neu5Gc(a2-3)Gal(b1-3)GlcNAc
Summary of the method: as §1

[40] = target: Neu5Gc(a2-3)Gal(b1-4)Glc
Summary of the method: as §1

[41] = target: Neu5Gc(a2-8)Neu5Ac(a2-3)Gal(b1-4)GlcNAc
Summary of the method: as §1

[42] = target: Neu5Gc(a2-8)Neu5Gc(a2-3)Gal(b1-4)GlcNAc(b1-3)Gal(b1-4)GlcNAc
Summary of the method: as §1

B1: Clec2 (Mus musculus), Q9JL99 (protein)
chain: MQDEDGYITLNIKPRKQALSSAEPASSWWRVMALVLLISSMGLVVGLVALGIMSVTQQKYLLAEKENLSATLQQLAKKFCQELIRQSEIKTKSTFEHKCSPCATKWRYHGDSCYGFFRRNLTWEESKQYCTEQNATLVKTASQSTLDYIAERITSVRWIGLSRQNSKKDWMWEDSSVLRKNGINLSGNTEENMNCAYLHNGKIHPASCKERHYLICERNAGMTRVDQLL
glycan array binding signal (z-score) [1]: 9.47 | glycan array binding signal (z-score) [2]: 3.96 | glycan array binding signal (z-score) [3]: -0.063 | glycan array binding signal (z-score) [4]: -0.388 | glycan array binding signal (z-score) [5]: -0.74 | glycan array binding signal (z-score) [6]: 0.349 | glycan array binding signal (z-score) [7]: 3 | glycan array binding signal (z-score) [8]: 6.06 | glycan array binding signal (z-score) [9]: -0.939 | glycan array binding signal (z-score) [10]: -0.411 | glycan array binding signal (z-score) [11]: 0.433 | glycan array binding signal (z-score) [12]: -0.864 | glycan array binding signal (z-score) [13]: -0.993 | glycan array binding signal (z-score) [14]: 3.5 | glycan array binding signal (z-score) [15]: -0.472 | glycan array binding signal (z-score) [16]: -0.464 | glycan array binding signal (z-score) [17]: -0.166 | glycan array binding signal (z-score) [18]: 3.71 | glycan array binding signal (z-score) [19]: 1.03 | glycan array binding signal (z-score) [20]: 4.08 | glycan array binding signal (z-score) [21]: 3.62 | glycan array binding signal (z-score) [22]: 3.2 | glycan array binding signal (z-score) [23]: 0.28 | glycan array binding signal (z-score) [24]: 1.12 | glycan array binding signal (z-score) [25]: -0.598 | glycan array binding signal (z-score) [26]: -0.749 | glycan array binding signal (z-score) [27]: -0.215 | glycan array binding signal (z-score) [28]: 0.604 | glycan array binding signal (z-score) [29]: 3.51 | glycan array binding signal (z-score) [30]: -0.711 | glycan array binding signal (z-score) [31]: 0.837 | glycan array binding signal (z-score) [32]: 0.844 | glycan array binding signal (z-score) [33]: -0.342 | glycan array binding signal (z-score) [34]: -0.833 | glycan array binding signal (z-score) [35]: -0.707 | glycan array binding signal (z-score) [36]: 4.45 | glycan array binding signal (z-score) [37]: -0.654 | glycan array binding signal (z-score) [38]: 0.023 | glycan array binding signal (z-score) [39]: -0.366 | glycan array binding signal (z-score) [40]: -0.112 | glycan array binding signal (z-score) [41]: -0.442 | glycan array binding signal (z-score) [42]: -0.34
